# In article PMC8384837, “Expanding the binding specificity for RNA recognition by a PUF domain”:
# Legend:
# Test in all cases: yeast three-hybrid, YBZ-1, SC-Leu-His + 0.5 mM 3-AT, 4 days
# Settings in all cases: tags: N-Gal4 AD-HA kept; label: inside an RPR1-promoter hybrid RNA with tandem MS2 sites; ssRNA
# PUM1 PUF domain R5-RHC = PUM1 PUF domain R5-RHC (Homo sapiens, UniProt Q14671 828-1176, C1007R;R1008H;Q1011C)
# Outline: (§1)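 The interaction score is the log change in variant frequency from input to selection. Scores were computed in log2 with a pseudocount of 1 for absent variants, using Illumina sequencing of PCR-amplified repeat regions. The input came from four days on SC-Leu and the selection from four days on SC-Leu-His + 0.5 mM 3-AT. The cells were strain YBZ-1 (LexA–MS2 coat fusion, HIS3 reporter) co-expressing Pumilio-1 PUF domain libraries and matching RNA elements from a centromeric plasmid.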
# PUM1 PUF domain R5-GMI = PUM1 PUF domain R5-GMI (Homo sapiens, UniProt Q14671 828-1176, C1007G;R1008M;Q1011I)
# Sequence of PUM1 PUF domain R5-GMI (Q14671 828-1176 C1007G/R1008M/Q1011I): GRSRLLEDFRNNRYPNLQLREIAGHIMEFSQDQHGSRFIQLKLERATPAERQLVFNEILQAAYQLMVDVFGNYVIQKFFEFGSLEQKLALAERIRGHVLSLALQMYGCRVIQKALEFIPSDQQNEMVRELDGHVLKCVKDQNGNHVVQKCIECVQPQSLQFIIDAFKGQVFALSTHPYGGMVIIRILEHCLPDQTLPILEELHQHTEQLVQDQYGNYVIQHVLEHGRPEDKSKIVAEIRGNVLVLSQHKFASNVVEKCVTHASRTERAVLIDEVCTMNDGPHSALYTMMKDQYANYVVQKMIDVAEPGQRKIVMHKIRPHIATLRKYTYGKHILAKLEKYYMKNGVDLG
# Outline: as §1
# PUM1 PUF domain R5-LNL = PUM1 PUF domain R5-LNL (Homo sapiens, UniProt Q14671 828-1176, C1007L;R1008N;Q1011L)
# Sequence of PUM1 PUF domain R5-LNL (Q14671 828-1176 C1007L/R1008N/Q1011L): as the sequence (Q14671 828-1176 C1007G/R1008M/Q1011I) above, with G180L, M181N, I184L counted along it
# Outline: as §1
# PUM1 PUF domain R5-RSD = PUM1 PUF domain R5-RSD (Homo sapiens, UniProt Q14671 828-1176, C1007R;R1008S;Q1011D)
# Sequence of PUM1 PUF domain R5-RSD (Q14671 828-1176 C1007R/R1008S/Q1011D): as the sequence (Q14671 828-1176 C1007G/R1008M/Q1011I) above, with G180R, M181S, I184D counted along it
# Outline: as §1
# PUM1 PUF domain R2-LWT = PUM1 PUF domain R2-LWT (Homo sapiens, UniProt Q14671 828-1176, N899L;Y900W;Q903T)
# Sequence of PUM1 PUF domain R2-LWT (Q14671 828-1176 N899L/Y900W/Q903T): as the sequence (Q14671 828-1176 C1007G/R1008M/Q1011I) above, with N72L, Y73W, Q76T, G180C, M181R, I184Q counted along it
# Outline: as §1
# PUM1 PUF domain R4-WAC = PUM1 PUF domain R4-WAC (Homo sapiens, UniProt Q14671 828-1176, N971W;H972A;Q975C)
# Sequence of PUM1 PUF domain R4-WAC (Q14671 828-1176 N971W/H972A/Q975C): as the sequence (Q14671 828-1176 C1007G/R1008M/Q1011I) above, with N144W, H145A, Q148C, G180C, M181R, I184Q counted along it
# Outline: as §1
# PUM1 PUF domain R3-SRS = PUM1 PUF domain R3-SRS (Homo sapiens, UniProt Q14671 828-1176, C935S;Q939S)
# Sequence of PUM1 PUF domain R3-SRS (Q14671 828-1176 C935S/Q939S): as the sequence (Q14671 828-1176 C1007G/R1008M/Q1011I) above, with C108S, Q112S, G180C, M181R, I184Q counted along it
# Outline: as §1
# PUM1 PUF domain R3-WYG = PUM1 PUF domain R3-WYG (Homo sapiens, UniProt Q14671 828-1176, C935W;R936Y;Q939G)
# Sequence of PUM1 PUF domain R3-WYG (Q14671 828-1176 C935W/R936Y/Q939G): as the sequence (Q14671 828-1176 C1007G/R1008M/Q1011I) above, with C108W, R109Y, Q112G, G180C, M181R, I184Q counted along it
# Outline: as §1
# PUM1 PUF domain R3-GPC = PUM1 PUF domain R3-GPC (Homo sapiens, UniProt Q14671 828-1176, C935G;R936P;Q939C)
# Sequence of PUM1 PUF domain R3-GPC (Q14671 828-1176 C935G/R936P/Q939C): as the sequence (Q14671 828-1176 C1007G/R1008M/Q1011I) above, with C108G, R109P, Q112C, G180C, M181R, I184Q counted along it
# Outline: as §1
# PUM1 PUF domain R3-DWR = PUM1 PUF domain R3-DWR (Homo sapiens, UniProt Q14671 828-1176, C935D;R936W;Q939R)
# Sequence of PUM1 PUF domain R3-DWR (Q14671 828-1176 C935D/R936W/Q939R): as the sequence (Q14671 828-1176 C1007G/R1008M/Q1011I) above, with C108D, R109W, Q112R, G180C, M181R, I184Q counted along it
# Outline: as §1
# PUM1 PUF domain R8-FYR = PUM1 PUF domain R8-FYR (Homo sapiens, UniProt Q14671 828-1176, N1122F;Q1126R)
# Sequence of PUM1 PUF domain R8-FYR (Q14671 828-1176 N1122F/Q1126R): as the sequence (Q14671 828-1176 C1007G/R1008M/Q1011I) above, with G180C, M181R, I184Q, N295F, Q299R counted along it
# Outline: as §1
# PUM1 PUF domain R8-KFD = PUM1 PUF domain R8-KFD (Homo sapiens, UniProt Q14671 828-1176, N1122K;Y1123F;Q1126D)
# Sequence of PUM1 PUF domain R8-KFD (Q14671 828-1176 N1122K/Y1123F/Q1126D): as the sequence (Q14671 828-1176 C1007G/R1008M/Q1011I) above, with G180C, M181R, I184Q, N295K, Y296F, Q299D counted along it
# Outline: as §1
# PUM1 PUF domain R8-KHT = PUM1 PUF domain R8-KHT (Homo sapiens, UniProt Q14671 828-1176, N1122K;Y1123H;Q1126T)
# Sequence of PUM1 PUF domain R8-KHT (Q14671 828-1176 N1122K/Y1123H/Q1126T): as the sequence (Q14671 828-1176 C1007G/R1008M/Q1011I) above, with G180C, M181R, I184Q, N295K, Y296H, Q299T counted along it
# Outline: as §1
# PUM1 PUF domain R3-IWT = PUM1 PUF domain R3-IWT (Homo sapiens, UniProt Q14671 828-1176, C935I;R936W;Q939T)
# Sequence of PUM1 PUF domain R3-IWT (Q14671 828-1176 C935I/R936W/Q939T): as the sequence (Q14671 828-1176 C1007G/R1008M/Q1011I) above, with C108I, R109W, Q112T, G180C, M181R, I184Q counted along it
# Outline: as §1
# PUM1 PUF domain R3-ARD = PUM1 PUF domain R3-ARD (Homo sapiens, UniProt Q14671 828-1176, C935A;Q939D)
# Sequence of PUM1 PUF domain R3-ARD (Q14671 828-1176 C935A/Q939D): as the sequence (Q14671 828-1176 C1007G/R1008M/Q1011I) above, with C108A, Q112D, G180C, M181R, I184Q counted along it
# Outline: as §1
# PUM1 PUF domain R8-MHR = PUM1 PUF domain R8-MHR (Homo sapiens, UniProt Q14671 828-1176, N1122M;Y1123H;Q1126R)
# Sequence of PUM1 PUF domain R8-MHR (Q14671 828-1176 N1122M/Y1123H/Q1126R): as the sequence (Q14671 828-1176 C1007G/R1008M/Q1011I) above, with G180C, M181R, I184Q, N295M, Y296H, Q299R counted along it
# Outline: as §1
# PUM1 PUF domain R4-GPM = PUM1 PUF domain R4-GPM (Homo sapiens, UniProt Q14671 828-1176, N971G;H972P;Q975M)
# Sequence of PUM1 PUF domain R4-GPM (Q14671 828-1176 N971G/H972P/Q975M): as the sequence (Q14671 828-1176 C1007G/R1008M/Q1011I) above, with N144G, H145P, Q148M, G180C, M181R, I184Q counted along it
# Outline: as §1
# PUM1 PUF domain R5-IYH = PUM1 PUF domain R5-IYH (Homo sapiens, UniProt Q14671 828-1176, C1007I;R1008Y;Q1011H)
# Sequence of PUM1 PUF domain R5-IYH (Q14671 828-1176 C1007I/R1008Y/Q1011H): as the sequence (Q14671 828-1176 C1007G/R1008M/Q1011I) above, with G180I, M181Y, I184H counted along it
# Outline: as §1
# PUM1 PUF domain R1-RHR = PUM1 PUF domain R1-RHR (Homo sapiens, UniProt Q14671 828-1176, S863R;R864H;Q867R)
# Sequence of PUM1 PUF domain R1-RHR (Q14671 828-1176 S863R/R864H/Q867R): as the sequence (Q14671 828-1176 C1007G/R1008M/Q1011I) above, with S36R, R37H, Q40R, G180C, M181R, I184Q counted along it
# Outline: as §1
# PUM1 PUF domain R5-SGT = PUM1 PUF domain R5-SGT (Homo sapiens, UniProt Q14671 828-1176, C1007S;R1008G;Q1011T)
# Sequence of PUM1 PUF domain R5-SGT (Q14671 828-1176 C1007S/R1008G/Q1011T): as the sequence (Q14671 828-1176 C1007G/R1008M/Q1011I) above, with G180S, M181G, I184T counted along it
# Outline: as §1
# Sequence of PUM1 PUF domain R5-RHC (Q14671 828-1176 C1007R/R1008H/Q1011C): as the sequence (Q14671 828-1176 C1007G/R1008M/Q1011I) above, with G180R, M181H, I184C counted along it
sequence,measurement,setting,value
GGCUAGAACUAGUGGAUCCCCCGGCGCCCGGCGGCUCGAGCCCGGGUAAGUGUUAAUAGUCUGCAUGCCGCCGGGCGCCAUGCCUGCAGGUCGACUCUAGAAAACAUG,binding signal,PUM1 PUF domain R5-RHC,5.98 log2 enrichment (interaction score)
same,binding signal,PUM1 PUF domain R5-GMI,2.18 log2 enrichment (interaction score)
same,binding signal,PUM1 PUF domain R5-LNL,3.35 log2 enrichment (interaction score)
same,binding signal,PUM1 PUF domain R5-RSD,2.65 log2 enrichment (interaction score)
GGCUAGAACUAGUGGAUCCCCCGGCGCCCGGCGGCUCGAGCCCGGGUAAGUGUAAAAAGUCUGCAUGCCGCCGGGCGCCAUGCCUGCAGGUCGACUCUAGAAAACAUG,binding signal,PUM1 PUF domain R2-LWT,5.62 log2 enrichment (interaction score)
GGCUAGAACUAGUGGAUCCCCCGGCGCCCGGCGGCUCGAGCCCGGGUAAGUGUACAUAGUCUGCAUGCCGCCGGGCGCCAUGCCUGCAGGUCGACUCUAGAAAACAUG,binding signal,PUM1 PUF domain R4-WAC,2.99 log2 enrichment (interaction score)
GGCUAGAACUAGUGGAUCCCCCGGCGCCCGGCGGCUCGAGCCCGGGUAAGUGUAAUUAGUCUGCAUGCCGCCGGGCGCCAUGCCUGCAGGUCGACUCUAGAAAACAUG,binding signal,PUM1 PUF domain R3-SRS,1.65 log2 enrichment (interaction score)
same,binding signal,PUM1 PUF domain R3-WYG,4.81 log2 enrichment (interaction score)
same,binding signal,PUM1 PUF domain R3-GPC,2.82 log2 enrichment (interaction score)
same,binding signal,PUM1 PUF domain R3-DWR,3.53 log2 enrichment (interaction score)
GGCUAGAACUAGUGGAUCCCCCGGCGCCCGGCGGCUCGAGCCCGGGUAAGCGUAAAUAGUCUGCAUGCCGCCGGGCGCCAUGCCUGCAGGUCGACUCUAGAAAACAUG,binding signal,PUM1 PUF domain R8-FYR,5.29 log2 enrichment (interaction score)
same,binding signal,PUM1 PUF domain R8-KFD,5.69 log2 enrichment (interaction score)
same,binding signal,PUM1 PUF domain R8-KHT,4.89 log2 enrichment (interaction score)
GGCUAGAACUAGUGGAUCCCCCGGCGCCCGGCGGCUCGAGCCCGGGUAAGUGUAAGUAGUCUGCAUGCCGCCGGGCGCCAUGCCUGCAGGUCGACUCUAGAAAACAUG,binding signal,PUM1 PUF domain R3-SRS,2.81 log2 enrichment (interaction score)
same,binding signal,PUM1 PUF domain R3-WYG,3.09 log2 enrichment (interaction score)
same,binding signal,PUM1 PUF domain R3-IWT,3.1 log2 enrichment (interaction score)
same,binding signal,PUM1 PUF domain R3-ARD,4.51 log2 enrichment (interaction score)
same,binding signal,PUM1 PUF domain R3-DWR,1.12 log2 enrichment (interaction score)
GGCUAGAACUAGUGGAUCCCCCGGCGCCCGGCGGCUCGAGCCCGGGUAAGUGUAAAUAGUCUGCAUGCCGCCGGGCGCCAUGCCUGCAGGUCGACUCUAGAAAACAUG,binding signal,PUM1 PUF domain R5-RHC,3.15 log2 enrichment (interaction score)
same,binding signal,PUM1 PUF domain R8-FYR,5.38 log2 enrichment (interaction score)
same,binding signal,PUM1 PUF domain R8-MHR,3.92 log2 enrichment (interaction score)
same,binding signal,PUM1 PUF domain R3-SRS,4.33 log2 enrichment (interaction score)
same,binding signal,PUM1 PUF domain R4-WAC,3.2 log2 enrichment (interaction score)
same,binding signal,PUM1 PUF domain R2-LWT,1.6 log2 enrichment (interaction score)
same,binding signal,PUM1 PUF domain R3-GPC,2.57 log2 enrichment (interaction score)
same,binding signal,PUM1 PUF domain R4-GPM,2.8 log2 enrichment (interaction score)
same,binding signal,PUM1 PUF domain R5-IYH,4.47 log2 enrichment (interaction score)
same,binding signal,PUM1 PUF domain R3-DWR,0.88 log2 enrichment (interaction score)
GGCUAGAACUAGUGGAUCCCCCGGCGCCCGGCGGCUCGAGCCCGGGUAAGUGUAAAUCGUCUGCAUGCCGCCGGGCGCCAUGCCUGCAGGUCGACUCUAGAAAACAUG,binding signal,PUM1 PUF domain R1-RHR,2.88 log2 enrichment (interaction score)
GGCUAGAACUAGUGGAUCCCCCGGCGCCCGGCGGCUCGAGCCCGGGUAAGUGUGAAUAGUCUGCAUGCCGCCGGGCGCCAUGCCUGCAGGUCGACUCUAGAAAACAUG,binding signal,PUM1 PUF domain R5-SGT,2.85 log2 enrichment (interaction score)
GGCUAGAACUAGUGGAUCCCCCGGCGCCCGGCGGCUCGAGCCCGGGUAAGUGUCAAUAGUCUGCAUGCCGCCGGGCGCCAUGCCUGCAGGUCGACUCUAGAAAACAUG,binding signal,PUM1 PUF domain R5-RSD,2.74 log2 enrichment (interaction score)
GGCUAGAACUAGUGGAUCCCCCGGCGCCCGGCGGCUCGAGCCCGGGUAAGUGUAAAGAGUCUGCAUGCCGCCGGGCGCCAUGCCUGCAGGUCGACUCUAGAAAACAUG,binding signal,PUM1 PUF domain R2-LWT,2.4 log2 enrichment (interaction score)
GGCUAGAACUAGUGGAUCCCCCGGCGCCCGGCGGCUCGAGCCCGGGUAAGUGUAAAUUGUCUGCAUGCCGCCGGGCGCCAUGCCUGCAGGUCGACUCUAGAAAACAUG,binding signal,PUM1 PUF domain R1-RHR,2.91 log2 enrichment (interaction score)
